From PubChem BioAssay AID1159580 (chemical genetic matrix, 2015)
Several values for one entry are separate records, joined by “and”; a condition that tells them apart may be missing. Equal values may be shown once. The whole screen tested about 5,500 compounds, of which about 2,000 (36%) were called active. Roughly 18% stayed inconclusive and do not appear here. Rule as the data show it: active = normalized growth mostly below about 0.91 (no sharp cut-off); inconclusive = no clear call, values can overlap the other calls; inactive = mostly above about 0.92. The list shows a part of the results.

Experiment: chemical genetic growth profiling, strain panel (AID 1159580);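 also: tested at 20 µM; growth read once vehicle control cultures reached saturation at 30 °C; 1 = growth at the plate median or of vehicle wells; lower values mean less growth of the strain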
Conditions: S. cerevisiae deletion strains, growth OD

Measured: normalized growth

C[C@@H]1O[C@@H](OC[C@H]2OC(Oc3c(-c4ccc(OCCO)c(OCCO)c4)oc4cc(OCCO)cc(O)c4c3=O)[C@H](O)[C@@H](O)[C@@H]2O)[C@H](O)[C@H](O)[C@H]1O (stereo not given in full)
inactive: locus YAL013W, strain DEP1, hits give low values 0.994 | locus YAL021C, strain ccr4, hits give low values 0.972 | locus YAL026C, strain drs2, hits give low values 0.973 | locus YAL030W, strain snc1, hits give low values 0.946 | locus YBL061C, strain skt5, hits give low values 0.974 | locus YBR009C, strain hhf1, hits give low values 0.981 | locus YBR021W, strain FUR4, hits give low values 1.02 | locus YBR023C, strain chs3, hits give low values 0.956 | locus YBR171W, strain sec66, hits give low values 0.945 | locus YBR229C, strain ROT2, hits give low values 0.961 | locus YBR231C, strain swc5, hits give low values 0.962 | locus YBR279W, strain paf1, hits give low values 0.967 | locus YCL011C, strain gbp2, hits give low values 0.952 | locus YCL016C, strain dcc1, hits give low values 0.984 | locus YCL029C, strain bik1, hits give low values 1.01 | locus YCL061C, strain MRC1, hits give low values 0.973 | locus YCL069W, strain vba3, hits give low values 0.966 | locus YCR088W, strain abp1, hits give low values 0.969 | locus YDL005C, strain med2, hits give low values 0.963 | locus YDL035C, strain GPR1, hits give low values 0.945 | locus YDL040C, strain nat1, hits give low values 0.972 | locus YDL074C, strain BRE1, hits give low values 1.01 | locus YDL101C, strain DUN1, hits give low values 0.979 | locus YDL185W, strain tfp1, hits give low values 0.973 | locus YDL192W, strain arf1, hits give low values 0.992 | locus YDR001C, strain nth1, hits give low values 0.943 | locus YDR069C, strain doa4, hits give low values 0.931 | locus YDR101C, strain arx1, hits give low values 1.04 | locus YDR137W, strain rgp1, hits give low values 0.938 | locus YDR159W, strain sac3, hits give low values 0.94 | locus YDR162C, strain NBP2, hits give low values 0.985 | locus YDR195W, strain ref2 0.892 | locus YDR297W, strain sur2, hits give low values 0.974 | locus YDR318W, strain mcm21, hits give low values 0.963 | locus YDR334W, strain swr1, hits give low values 0.916 | locus YDR335W, strain msn5, hits give low values 0.958 | locus YDR388W, hits give low values 0.994 | locus YDR392W, strain spt3, hits give low values 1.02 | locus YDR502C, strain sam2, hits give low values 0.995 | locus YEL003W, strain gim4, hits give low values 0.968 | locus YEL037C, strain rad23, hits give low values 0.955 | locus YEL061C, strain CIN8 (second series), hits give low values 0.947 | locus YEL061C, strain CIN8, hits give low values 0.997 | locus YER015W, strain faa2, hits give low values 0.984 | locus YER016W, strain bim1, hits give low values 0.96 | locus YER110C, hits give low values 0.978 | locus YER111C, strain swi4, hits give low values 0.963 | locus YER155C, strain BEM2 (second series), hits give low values 0.974 | locus YER155C, strain BEM2, hits give low values 1 | locus YER167W, strain BCK2, hits give low values 1.01 | locus YFR010W, strain ubp6, hits give low values 0.946 | locus YGL078C, strain dbp3, hits give low values 0.996 | locus YGL086W, strain mad1, hits give low values 1.03 | locus YGL167C, strain pmr1, hits give low values 0.933 | locus YGL173C, strain kem1, hits give low values 0.993 | locus YGL227W, strain vid30, hits give low values 0.938 | locus YGL240W, strain doc1, hits give low values 0.958 | locus YGL248W, strain PDE1, hits give low values 0.965 | locus YGL253W, strain hxk2, hits give low values 0.965 | locus YGR078C, strain PAC10, hits give low values 0.984 | locus YGR135W, strain pre9, hits give low values 0.97 | locus YGR252W, strain gcn5, hits give low values 0.947 | locus YHR013C, strain ard1, hits give low values 0.973 | locus YHR027C, strain rpn1, hits give low values 0.958 | locus YHR030C, strain SLT2, hits give low values 1 and 0.999 | locus YHR079C, strain IRE1 (second series), hits give low values 1 | locus YHR079C, strain IRE1, hits give low values 1.02 | locus YHR094C, strain hxt1, hits give low values 0.969 | locus YHR129C, strain ARP1, hits give low values 0.99 | locus YHR142W, strain chs7, hits give low values 0.958 | locus YHR200W, strain rpn10, hits give low values 0.983 | locus YIL066C, strain RNR3, hits give low values 0.972 | locus YIL073C, strain SPO22, hits give low values 0.969 | locus YIL125W, strain kgd1, hits give low values 0.991 | locus YIR030C, strain dcg1, hits give low values 0.993 | locus YJL092W, strain hpr5, hits give low values 0.967 | locus YJL095W, strain BCK1 (second series), hits give low values 0.967 | locus YJL095W, strain BCK1, hits give low values 0.972 and 1.01 | locus YJL115W, strain asf1, hits give low values 0.948 | locus YJL129C, strain trk1, hits give low values 0.954 | locus YJL134W, strain LCB3, hits give low values 0.99 | locus YJL154C, strain vps35, hits give low values 0.958 | locus YJL164C, strain tpk1, hits give low values 0.995 | locus YJL166W, strain qcr8, hits give low values 0.971 | locus YJL168C, strain set2, hits give low values 0.993 | locus YJL187C, strain SWE1 (second series), hits give low values 0.983 | locus YJR043C, strain POL32, hits give low values 0.972 | locus YJR066W, strain TOR1, hits give low values 0.941 | locus YJR075W, strain HOC1, hits give low values 0.983 | locus YKL009W, strain mrt4, hits give low values 0.978 | locus YKL068W, hits give low values 0.973 | locus YKL085W, strain MDH1 (second series), hits give low values 0.981 | locus YKL085W, strain MDH1, hits give low values 0.981 | locus YKL160W, strain elf1, hits give low values 0.986 | locus YKL190W, strain CNB1, hits give low values 0.992 | locus YKR001C, strain vps1, hits give low values 0.994 | locus YKR026C, strain gcn3, hits give low values 0.946 | locus YKR091W, strain srl3, hits give low values 0.974 | locus YLL001W, strain dnm1, hits give low values 0.963 | locus YLL026W, hits give low values 0.947 | locus YLL041C, strain sdh2, hits give low values 0.959 | locus YLR027C, strain aat2, hits give low values 0.964 | locus YLR039C, strain RIC1, hits give low values 1.07 | locus YLR058C, strain SHM2, hits give low values 0.978 | locus YLR102C, strain apc9, hits give low values 0.986 | locus YLR113W, strain HOG1, hits give low values 1.01 | locus YLR221C, strain rsa3, hits give low values 0.986 | locus YLR258W, strain gsy2, hits give low values 0.971 | locus YLR262C, strain YPT6 (second series), hits give low values 0.961 | locus YLR262C, strain YPT6, hits give low values 1.08 | locus YLR268W, strain sec22, hits give low values 1.03 | locus YLR320W, strain mms22, hits give low values 1.01 | locus YLR330W, strain CHS5, hits give low values 1 | locus YLR342W, strain FKS1 (second series), hits give low values 0.985 | locus YLR342W, strain FKS1, hits give low values 0.974 | locus YLR357W, strain rsc2, hits give low values 0.947 | locus YLR370C, strain arc18, hits give low values 0.954 | locus YLR371W, strain rom2, hits give low values 0.963 | locus YLR384C, strain iki3, hits give low values 0.962 | locus YLR418C, strain cdc73, hits give low values 0.959 | locus YML016C, strain PPZ1, hits give low values 0.996 | locus YML032C, strain rad52, hits give low values 0.952 | locus YML120C, strain ndi1, hits give low values 0.963 | locus YML124C, strain tub3, hits give low values 1.01 | locus YMR058W, strain fet3, hits give low values 0.959 | locus YMR078C, strain ctf18, hits give low values 0.988 | locus YMR125W, strain sto1, hits give low values 0.948 | locus YMR129W, hits give low values 0.972 | locus YMR205C, strain PFK2, hits give low values 0.977 | locus YMR223W, strain ubp8, hits give low values 0.985 | locus YMR231W, strain pep5, hits give low values 0.971 | locus YMR307W, strain GAS1, hits give low values 1.01 | locus YNL067W, strain RPL9B, hits give low values 0.978 | locus YNL071W, strain lat1, hits give low values 0.971 | locus YNL128W, strain TEP1, hits give low values 0.998 | locus YNL183C, strain NPR1, hits give low values 0.936 | locus YNL209W, strain ssb2, hits give low values 0.958 | locus YNL233W, strain BNI4, hits give low values 0.993 | locus YNL248C, strain rpa49, hits give low values 0.973 | locus YNL250W, strain rad50, hits give low values 0.984 | locus YNL271C, strain bni1, hits give low values 0.993 | locus YNL298W, strain CLA4, hits give low values 0.973 | locus YNL307C, strain MCK1, hits give low values 0.988 | locus YNL322C, strain KRE1 (second series), hits give low values 0.949 | locus YNR049C, strain mso1, hits give low values 0.965 | locus YNR052C, strain pop2, hits give low values 0.99 | locus YOL012C, strain htz1 1.9 | locus YOL147C, strain pex11, hits give low values 0.991 | locus YOR001W, strain rrp6, hits give low values 0.962 | locus YOR061W, strain CKA2, hits give low values 0.954 | locus YOR069W, strain VPS5, hits give low values 0.994 | locus YOR070C, strain gyp1, hits give low values 0.977 | locus YOR080W, strain dia2, hits give low values 0.943 | locus YOR083W, strain WHI5, hits give low values 0.987 | locus YOR106W, strain vam3, hits give low values 0.943 | locus YOR136W, strain idh2, hits give low values 0.984 | locus YOR144C, strain elg1, hits give low values 0.986 | locus YOR184W, strain ser1, hits give low values 0.987 | locus YOR231W, strain MKK1, hits give low values 1.03 | locus YOR265W, strain rbl2, hits give low values 0.963 | locus YOR270C, strain vph1, hits give low values 0.94 | locus YOR290C, strain snf2, hits give low values 0.972 | locus YOR316C, strain cot1, hits give low values 0.982 | locus YPL051W, strain arl3, hits give low values 0.956 | locus YPL055C, strain LGE1, hits give low values 0.994 | locus YPL078C, strain atp4, hits give low values 0.952 | locus YPL106C, strain sse1, hits give low values 0.925 | locus YPL240C, strain hsp82, hits give low values 0.972 | locus YPL241C, strain CIN2, hits give low values 1 | locus YPL256C, strain CLN2, hits give low values 1.01 | locus YPR119W, strain clb2, hits give low values 0.996 | locus YPR141C, strain kar3, hits give low values 0.974 | locus YPR163C, strain tif3, hits give low values 0.993 | locus YPR167C, strain met16, hits give low values 0.99 | strain wtn01, hits give low values 1.02
